Test results: PubChem BioAssay (Tox21)
Results filed as inconclusive are left out. Activity calls are given as the source filed them. Unless noted, calls follow the shape of the full dose curve.

Assays:
[1] = target: Glucocorticoid receptor (Homo sapiens) (UniProt P04150); assay: qHTS assay to identify small molecule antagonists of the glucocorticoid receptor (GR) signaling pathway (AID 720692; active = well fitted inhibition curve with a large enough effect in the signal ratio in the repeat runs, not every such curve was filed as active; the % refers to the signal ratio)
How it was run: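 HeLa GR-bla cells; cmpd + dex 5 nM final, 18 h 37 C; LiveBLAzer B/G FRET substrate 2 h RT; fluorescence intensity read. Antagonist mode, qHTS.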

[2] = target: Aryl hydrocarbon receptor (Homo sapiens) (UniProt P35869); assay: qHTS assay to identify small molecule that activate the aryl hydrocarbon receptor (AhR) signaling pathway (AID 743085; active = well fitted activation curve with a large enough effect in the repeat runs;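 also: HG2L7.5c1 human HepG2 liver cells with stably integrated DRE-driven firefly reporter; series mostly up to about 70 µM; nearly all actives have a fitted effect of over 15% in size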)
How it was run: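 AhR agonist activity is inferred from enhanced light output of a DRE-controlled firefly luciferase reporter in HepG2 cells, measured with ONE-Glo following 24 h treatment at 37C.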

[3] = target: Acetylcholinesterase (Homo sapiens) (UniProt P22303); assay: Acetylcholinesterase (AChE) small molecule antagonists: colormetric cell-based qHTS assay (AID 1347395); also: nearly all actives have a fitted effect of over 30% in size
How it was run: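 AChE inhibition read colorimetrically via DTNB–thiocholine in SH-SY5Y cells. Compound 30 min, substrate 90 min, both 37 C.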

[4] = target: Acetylcholinesterase (Homo sapiens) (UniProt P22303); assay: Acetylcholinesterase (AChE) small molecule antagonists: enzyme-based qHTS assay (AID 1347397); settings: Potency: AChE enzyme activity inhibition; outcome: AChE enzyme activity inhibition; also: nearly all actives have a fitted effect of over 55% in size
How it was run: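 Recombinant human AChE, dispensed at 50 mU/mL, was preincubated with Tox21 10K compounds or DMSO vehicle for 30 min at room temperature. DTNB plus acetylthiocholine was then added, and thiocholine was measured colorimetrically after a further 10 min.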

[5] = target: Acetylcholinesterase (Homo sapiens) (UniProt P22303); assay: Acetylcholinesterase (AChE) small molecule antagonists: fluorescence cell-based qHTS assay (AID 1347398); settings: Potency: AChE activity; outcome: AChE activity; also: nearly all actives have a fitted effect of over 50% in size
How it was run: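 Human SH-SY5Y cells were plated overnight at 37 C, exposed to compound for 30 min at 37 C, 5% CO2, then given acetylthiocholine plus Thiolite Green for 40 min at room temperature; thiocholine fluorescence (Ex/Em 490/520 nm) reports endogenous AChE activity.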

[6] = target: Acetylcholinesterase (Homo sapiens) (UniProt P22303); assay: Acetylcholinesterase (AChE) small molecule antagonists: enzyme-based qHTS assay with human liver microsomes (AID 1347399); settings: Potency: qHTS inhibition; outcome: qHTS inhibition; also: nearly all actives have a fitted effect of over 60% in size
How it was run: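 Recombinant human AChE (50 mU/mL in the enzyme mix) and human liver microsomes (0.25 mg/mL final) were preincubated with compound and NADPH (0.25 mg/mL final) for 30 min at 37 C. Acetylthiocholine/DTNB was then added; thiocholine was read colorimetrically after 10 min at room temperature.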
% is scaled to controls: 0 for no effect and ±100 for the full control effect.

Chain of Acetylcholinesterase (Homo sapiens) (P22303 whole entry, looked up): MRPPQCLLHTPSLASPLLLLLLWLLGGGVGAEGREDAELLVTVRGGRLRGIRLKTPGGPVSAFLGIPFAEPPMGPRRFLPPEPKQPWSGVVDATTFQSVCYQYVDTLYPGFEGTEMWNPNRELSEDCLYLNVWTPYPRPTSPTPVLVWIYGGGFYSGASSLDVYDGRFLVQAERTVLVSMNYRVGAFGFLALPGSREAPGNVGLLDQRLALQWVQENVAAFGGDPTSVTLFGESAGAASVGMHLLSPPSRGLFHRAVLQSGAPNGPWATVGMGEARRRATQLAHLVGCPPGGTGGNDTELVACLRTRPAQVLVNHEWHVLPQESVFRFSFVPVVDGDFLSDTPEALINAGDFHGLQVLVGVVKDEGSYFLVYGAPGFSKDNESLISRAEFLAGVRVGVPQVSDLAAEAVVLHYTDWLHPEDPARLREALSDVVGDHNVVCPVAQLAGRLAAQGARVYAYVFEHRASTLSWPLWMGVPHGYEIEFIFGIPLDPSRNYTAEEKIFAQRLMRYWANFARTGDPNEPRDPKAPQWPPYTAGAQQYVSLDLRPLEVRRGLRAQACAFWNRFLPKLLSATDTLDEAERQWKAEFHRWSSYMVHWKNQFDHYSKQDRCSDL
Chain of Aryl hydrocarbon receptor (Homo sapiens) (P35869 whole entry, looked up): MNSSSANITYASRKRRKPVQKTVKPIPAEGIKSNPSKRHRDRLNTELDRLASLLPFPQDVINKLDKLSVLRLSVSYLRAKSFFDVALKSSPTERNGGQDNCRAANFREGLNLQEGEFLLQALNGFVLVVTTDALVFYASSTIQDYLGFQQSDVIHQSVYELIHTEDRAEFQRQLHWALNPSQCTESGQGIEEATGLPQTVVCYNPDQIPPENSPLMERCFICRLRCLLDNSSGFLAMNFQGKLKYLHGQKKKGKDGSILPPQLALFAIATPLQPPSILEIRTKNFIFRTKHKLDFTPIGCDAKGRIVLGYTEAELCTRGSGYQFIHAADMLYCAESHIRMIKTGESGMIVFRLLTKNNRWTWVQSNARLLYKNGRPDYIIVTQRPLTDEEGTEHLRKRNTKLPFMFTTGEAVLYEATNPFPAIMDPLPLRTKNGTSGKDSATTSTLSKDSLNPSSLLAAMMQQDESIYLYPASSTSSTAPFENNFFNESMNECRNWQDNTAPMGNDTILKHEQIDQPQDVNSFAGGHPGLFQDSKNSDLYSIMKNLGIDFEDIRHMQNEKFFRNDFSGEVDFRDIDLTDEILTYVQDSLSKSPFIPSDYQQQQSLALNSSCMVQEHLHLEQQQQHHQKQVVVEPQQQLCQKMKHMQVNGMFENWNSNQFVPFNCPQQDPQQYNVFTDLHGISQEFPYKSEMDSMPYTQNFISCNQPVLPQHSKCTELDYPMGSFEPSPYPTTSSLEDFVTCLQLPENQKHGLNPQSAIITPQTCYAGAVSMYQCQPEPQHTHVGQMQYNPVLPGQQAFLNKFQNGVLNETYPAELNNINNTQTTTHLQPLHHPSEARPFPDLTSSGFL
Chain of Glucocorticoid receptor (Homo sapiens) (P04150 whole entry, looked up): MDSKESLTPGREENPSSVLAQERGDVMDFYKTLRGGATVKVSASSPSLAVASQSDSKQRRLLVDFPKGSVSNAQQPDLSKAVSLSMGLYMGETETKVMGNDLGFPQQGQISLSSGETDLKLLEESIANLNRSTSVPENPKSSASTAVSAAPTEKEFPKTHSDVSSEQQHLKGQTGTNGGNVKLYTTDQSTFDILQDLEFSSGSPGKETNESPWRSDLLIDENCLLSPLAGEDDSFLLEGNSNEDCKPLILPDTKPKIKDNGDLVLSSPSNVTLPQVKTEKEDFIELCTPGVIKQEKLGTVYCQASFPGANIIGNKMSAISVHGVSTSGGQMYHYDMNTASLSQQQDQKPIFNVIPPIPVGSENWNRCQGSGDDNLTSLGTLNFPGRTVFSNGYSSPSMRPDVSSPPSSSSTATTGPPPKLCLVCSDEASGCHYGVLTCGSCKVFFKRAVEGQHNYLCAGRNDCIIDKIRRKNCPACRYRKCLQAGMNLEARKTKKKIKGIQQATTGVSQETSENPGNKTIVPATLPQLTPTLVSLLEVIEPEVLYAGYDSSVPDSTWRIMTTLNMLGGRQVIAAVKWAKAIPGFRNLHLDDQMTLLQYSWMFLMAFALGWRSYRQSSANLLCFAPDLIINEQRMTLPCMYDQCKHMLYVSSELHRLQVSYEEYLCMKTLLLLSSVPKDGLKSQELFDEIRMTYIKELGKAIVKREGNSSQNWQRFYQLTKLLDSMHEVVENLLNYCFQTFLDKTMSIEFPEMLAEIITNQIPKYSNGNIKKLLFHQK

CN1CCC(N(Cc2cccs2)c2ccccc2)CC1
inactive: Potency [1] | outcome [2] | Potency [3] | Potency [4] | Potency [5] | Potency [6]

CCN(CC)C(=O)N(CC)CC
inactive: Potency [3] | Potency [4] | Potency [5] | Potency [6]

CN(C)CCOc1ccccc1Cc1ccccc1
inactive: Potency [3] | Potency [4] | Potency [5] | Potency [6]

Brc1cc(Br)c(Oc2cc(Br)c(Br)cc2Br)cc1Br
inactive: outcome [2] | Potency [3] | Potency [4] | Potency [5] | Potency [6]

O=[N+]([O-])c1ccc(Cl)cc1Cl
inactive: Potency [3] | Potency [4] | Potency [5] | Potency [6]

O=C1CCCCO1
inactive: Potency [3] | Potency [4] | Potency [6]

CN(C)CC[C@@H](c1ccc(Br)cc1)c1ccccn1
inactive: Potency [3] | Potency [4] | Potency [6]

CN(C)CC/C=C1\c2ccccc2Sc2ccc(Cl)cc21
inactive: Potency [3] | Potency [4] | Potency [6]

C=CC(C)C#N (stereo not given)
inactive: Potency [3] | Potency [4] | Potency [6]

COc1cc(NC(C)CCCN)c2ncccc2c1 (stereo not given)
inactive: Potency [3] | Potency [4] | Potency [6]

Cc1cc(O)c(C(C)(C)C)cc1C(C)(C)C
inactive: Potency [3] | Potency [4] | Potency [6]

CCO[C@@H]1O[C@H](C(COCc2ccccc2)OCc2ccccc2)[C@H](OCc2ccccc2)[C@H]1O (stereo not given in full)
inactive: Potency [3] | Potency [4] | Potency [6]

N=C(N)N1CCc2ccccc2C1
inactive: activity, negative = inhibition [3] 3.08% [at 10.5 µM] | activity change, negative = inhibition [4] 0.139% [at 10.5 µM] | activity change, negative = inhibition [6] 2.85% [at 10.5 µM]

Cc1cc(-c2ccccc2)nnc1NCCN1CCOCC1
inactive: Potency [3] | Potency [4] | Potency [6]

CSc1ccc(Oc2ccc(S(N)(=O)=O)cc2CN(C)C)cc1C
inactive: Potency [3] | Potency [4] | Potency [6]

O=C(O)Cc1sc(-c2ccccc2)nc1-c1ccc(Cl)cc1
inactive: Potency [3] | Potency [4] | Potency [6]

CSc1ccc2c(c1)C(N1CCN(C)CC1)Cc1ccccc1S2 (stereo not given)
inactive: Potency [3] | Potency [4] | Potency [6]

O=[N+]([O-])C1(Br)COCOC1
inactive: Potency [3] | Potency [4] | Potency [6]

O=C(CCCN1CCN(c2ccc(F)cc2)CC1)NC1c2ccccc2CSc2ccccc21 (stereo not given)
inactive: Potency [3] | Potency [4] | Potency [6]

COc1ccc2nc(SCc3ncc(C)c(OC)c3C)[nH]c2c1
inactive: Potency [3] | Potency [4] | Potency [6]

CC1(C)S[C@@H]2[C@H](NC(=O)C(c3ccccc3)S(=O)(=O)O)C(=O)N2[C@H]1C(=O)O (stereo not given in full)
inactive: Potency [3] | Potency [4] | Potency [6]

CC(=O)OC1CCCCC1C(C)(C)C (stereo not given)
inactive: Potency [3] | Potency [4] | Potency [6]

CCN(CC)C(C)CN1c2ccccc2Sc2ccccc21 (stereo not given)
inactive: Potency [3] | Potency [4] | Potency [6]

CC1(CN2CCC(n3c(=O)[nH]c4ccccc43)CC2)OCc2ccccc2-n2cccc21 (stereo not given)
inactive: Potency [3] | Potency [4] | Potency [6]
